According to PubChem BioAssay (NCATS):
Inconclusive results are not listed. A call without a number means that no potency is given here. The source made the active and inactive calls. Unless noted, calls come from the whole dose curve; as a rule, active = well fitted curve in the direction sought with a large enough effect; inconclusive = small, poorly fitted or top-dose-only effect, or another doubt; inactive = no such curve, though single readings can be large; an effect the other way counts as inactive or inconclusive.

What was measured:
[1] = NS1 protein of Zika virus - qHTS assay to identify small molecule inhibitors in human HEK 293 cells (AID 1347053); note: series mostly up to about 46 µM; nearly all actives have a fitted effect of over 55% in size
Summary of the method: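 In this cell-based screen, HEK 293 cultures received compound for one hour before Zika MR766 at MOI = 0.5. NS1 was quantified 24 hours later by TR-FRET, normalized to virus-free wells and infected wells.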

[2] = qHTS for Inhibitors of the Functional Ribonucleoprotein Complex (vRNP) of Lassa (LASV) Arenavirus: LASV Primary Screen - GLuc reporter signal (AID 1347082; calls by dose curve; tested in HEK293 reporter line; note: series mostly up to about 57 µM; nearly all actives have a fitted effect of over 60% in size)
[3] = qHTS for Inhibitors of the Functional Ribonucleoprotein Complex (vRNP) of Lassa (LASV) Arenavirus: Viability assay - alamar blue signal for LASV Primary Screen (AID 1347083; calls by dose curve; tested in HEK293 reporter line; note: series mostly up to about 57 µM; nearly all actives have a fitted effect of over 80% in size)
[4] = qHTS for Inhibitors of the Functional Ribonucleoprotein Complex (vRNP) of Lymphocytic Choriomeningitis Arenaviruses (LCMV): Viability assay - alamar blue signal for LCMV Primary Screen (AID 1347085; calls by dose curve; tested in HEK293 reporter line; note: series mostly up to about 57 µM; nearly all actives have a fitted effect of over 80% in size)
[5] = target: Nucleoprotein (Lymphocytic choriomeningitis virus (strain Armstrong)) (UniProt P09992); assay: qHTS for Inhibitors of the Functional Ribonucleoprotein Complex (vRNP) of Lymphocytic Choriomeningitis Arenaviruses (LCMV): LCMV Primary Screen - GLuc reporter signal (AID 1347086; calls by dose curve; note: series mostly up to about 57 µM; nearly all actives have a fitted effect of over 70% in size)
Nucleoprotein (Lymphocytic choriomeningitis virus (strain Armstrong)), sequence (P09992 whole entry, looked up): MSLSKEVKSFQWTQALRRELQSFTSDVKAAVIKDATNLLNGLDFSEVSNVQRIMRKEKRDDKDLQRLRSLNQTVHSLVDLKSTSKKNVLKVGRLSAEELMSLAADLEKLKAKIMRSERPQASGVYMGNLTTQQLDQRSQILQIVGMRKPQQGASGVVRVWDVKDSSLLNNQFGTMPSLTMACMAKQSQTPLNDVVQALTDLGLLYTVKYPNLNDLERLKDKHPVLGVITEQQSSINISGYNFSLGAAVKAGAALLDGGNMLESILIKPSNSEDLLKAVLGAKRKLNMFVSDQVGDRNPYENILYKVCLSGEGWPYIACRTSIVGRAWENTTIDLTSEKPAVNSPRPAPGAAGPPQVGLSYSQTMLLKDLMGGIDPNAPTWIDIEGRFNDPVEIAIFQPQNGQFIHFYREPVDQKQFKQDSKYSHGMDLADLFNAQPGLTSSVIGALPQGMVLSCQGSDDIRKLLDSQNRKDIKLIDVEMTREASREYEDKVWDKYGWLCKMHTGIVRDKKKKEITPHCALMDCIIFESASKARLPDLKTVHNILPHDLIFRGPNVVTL

[6] = qHTS of pediatric cancer cell lines to identify multiple opportunities for drug repurposing: Primary screen for TC32 cells (AID 1347089); note: nearly all actives have a fitted effect of over 60% in size
Summary of the method: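 Measured quantity: luminescence from CellTiter-Glo, reflecting metabolically active TC32 cells following 48 h of compound. Curves came straight from multi-point titrations, with 8 or 11 points in primary and 11 in confirmatory screening.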

[7] = qHTS of pediatric cancer cell lines to identify multiple opportunities for drug repurposing: Primary screen for DAOY cells (AID 1347090); note: nearly all actives have a fitted effect of over 55% in size; note: potency is the fitted concentration of half-maximal effect
Summary of the method: (§1)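 Cell viability, CellTiter-Glo luminescence; 500-1,000 cells/well, 8- or 11-point titration, 48 h compound exposure at 37 degrees C, 5% CO2. Controls: DMSO neutral, bortezomib 2.3 µM final as positive.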

[8] = qHTS of pediatric cancer cell lines to identify multiple opportunities for drug repurposing: Primary screen for SJ-GBM2 cells (AID 1347091)
Summary of the method: as §1

[9] = qHTS of pediatric cancer cell lines to identify multiple opportunities for drug repurposing: Primary screen for A673 cells (AID 1347092); note: nearly all actives have a fitted effect of over 45% in size; note: potency is the fitted concentration of half-maximal effect
Summary of the method: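 Cells are plated, rested 5 h, dosed by pintool, incubated 48 h, then lysed with CellTiter-Glo and read by luminescence. DMSO is the neutral control; bortezomib at 2.3 uM final is the positive control.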

[10] = qHTS of pediatric cancer cell lines to identify multiple opportunities for drug repurposing: Primary screen for SK-N-MC cells (AID 1347093); note: series mostly up to about 46 µM
Summary of the method: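 Metabolically active cells were quantified by ATP-dependent luminescence (CellTiter-Glo, 15 min at room temperature) following 48 h treatment. Cells had been plated at 500-1,000 per well and settled for 5 h beforehand.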

[11] = qHTS of pediatric cancer cell lines to identify multiple opportunities for drug repurposing: Primary screen for BT-37 cells (AID 1347094); note: series mostly up to about 57 µM
Summary of the method: (§2)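 Phenotypic viability qHTS, 48 h compound exposure, CellTiter-Glo luminescence read-out; multi-concentration dosing so that potency and efficacy derive directly from the primary screen's curves.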

[12] = qHTS of pediatric cancer cell lines to identify multiple opportunities for drug repurposing: Primary screen for NB-EBc1 cells (AID 1347095); note: potency is the fitted concentration of half-maximal effect
Summary of the method: as §2

[13] = qHTS of pediatric cancer cell lines to identify multiple opportunities for drug repurposing: Primary screen for U-2 OS cells (AID 1347096); note: nearly all actives have a fitted effect of over 50% in size
Summary of the method: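 Cells (500-1,000/well) rested 5 h, then received compounds for 48 h; metabolically active cells were measured by CellTiter-Glo luminescence. Final concentrations spanned up to 46 µM (MIPE, 11-point) or 0.59 nM-46 µM (NPC, 8-point) in primary screens, 11-point in follow-ups.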

[14] = qHTS of pediatric cancer cell lines to identify multiple opportunities for drug repurposing: Primary screen for Saos-2 cells (AID 1347097); note: nearly all actives have a fitted effect of over 40% in size
Summary of the method: as §2

SMILES	Potency [1]	Potency [2]	Potency [3]	Potency [4]	Potency [5]	Potency [6]	Potency [7]	Potency [8]	Potency [9]	Potency [10]	Potency [11]	Potency [12]	Potency [13]	Potency [14]
COc1cc(CC#N)cc(OC)c1OC	inactive	inactive	inactive	inactive	inactive	inactive	inactive	inactive	inactive	inactive	inactive	inactive	inactive	inactive
O=c1[nH]c2cc(Cl)ccc2n1C1CCNCC1	inactive	inactive	inactive	inactive	inactive	inactive	inactive	inactive	inactive	inactive	inactive	inactive	inactive	inactive
CN1CCc2cc(Cl)c(O)cc2[C@H]2c3ccccc3CC[C@@H]21	inactive	inactive	inactive	inactive	inactive	inactive	inactive	inactive	inactive	inactive		inactive	inactive	inactive
CC(C(O)c1ccccc1)N(C)C/C=C/c1ccccc1 (stereo unspecified)	inactive	inactive	inactive	inactive	inactive	inactive	inactive	inactive	inactive	inactive		inactive	inactive	inactive
CC(C)=C[C@@H]1[C@@H](C(=O)OCc2coc(Cc3ccccc3)c2)C1(C)C	inactive	inactive	inactive	inactive	inactive	inactive	inactive	inactive	inactive			inactive	inactive	inactive
CC1Sc2c(C(=O)O)c(=O)c3cc(F)c(N4CCNCC4)cc3n21 (stereo unspecified)	inactive	inactive	inactive	inactive	inactive	inactive	inactive	inactive				inactive	inactive	inactive
c1ccc2nc(N3CCNCC3)ccc2c1	inactive	inactive	inactive	inactive	inactive	inactive	inactive	inactive	inactive		inactive	inactive	inactive	inactive
CN1CCC(N(Cc2ccccc2)c2ccccc2)CC1	inactive	inactive	inactive	inactive	inactive	inactive	inactive	inactive	inactive		inactive	inactive	inactive	inactive
CNC(C)Cc1ccccc1OC (stereo unspecified)	inactive	inactive	inactive	inactive	inactive	inactive	inactive	inactive	inactive		inactive	inactive	inactive	
CN1C(=O)CN=C(c2ccccc2)c2cc([N+](=O)[O-])ccc21	inactive	inactive	inactive	inactive	inactive	inactive	inactive	inactive	inactive			inactive	inactive	inactive
CC[C@H]1C[C@@H]2C[C@H]3c4[nH]c5ccc(OC)cc5c4CCN(C2)[C@@H]13	inactive	inactive	inactive	inactive	inactive	inactive	37.8 µM (active)	inactive				inactive	inactive	
CN1C2CCC(C)(C)C1CC(OC(=O)C(O)(c1cccs1)c1cccs1)C2 (stereo unspecified)	inactive	inactive	inactive	inactive	inactive	inactive	inactive		inactive	inactive	inactive	inactive	inactive	inactive
COc1cc(C[C@@H](C)N)c(OC)cc1C	inactive	inactive	inactive	inactive	inactive	inactive	inactive	inactive	inactive	inactive			inactive	inactive
CC1N=C(N)OC1c1ccccc1 (stereo unspecified)	inactive	inactive	inactive	inactive	inactive	inactive	inactive	inactive	inactive	inactive		inactive	inactive	inactive
CCc1cc(OC)c(C[C@H](C)N)cc1OC	inactive	inactive	inactive	inactive	inactive	inactive	inactive	inactive			inactive	inactive	inactive	inactive
C[C@H]1C(=O)O[C@@H]2CCN3CC=C(COC(=O)[C@](C)(O)[C@]1(C)O)[C@H]23	inactive	inactive	inactive	inactive	inactive	inactive	inactive	inactive	inactive		inactive	29.9 µM (active)	inactive	inactive
C[N+]1(CCC(C(N)=O)(c2ccccc2)c2ccccc2)CCCCC1	inactive	inactive	inactive	inactive	inactive	inactive	inactive	inactive	inactive	inactive		inactive	inactive	inactive
CCOC(C(=O)OCCN(C)C)(c1ccccc1)c1ccccc1	inactive	inactive	inactive	inactive	inactive	inactive	inactive	inactive	inactive		inactive	inactive	inactive	inactive
COc1cc(CC(C)N)cc2c1OCO2 (stereo unspecified)	inactive	inactive	inactive	inactive	inactive	inactive	inactive	inactive		inactive	inactive	inactive	inactive	inactive
C#C[C@]1(O)C=C[C@H]2[C@@H]3CCC4=CC(=O)CC[C@@H]4[C@H]3CC[C@@]21CC	inactive	inactive	inactive	inactive	inactive	inactive	inactive	inactive	inactive	inactive			inactive	inactive
C[N+]1(C)[C@@H]2CC[C@H]1CC(OC(=O)C(CO)c1ccccc1)C2 (stereo partly specified)	inactive	inactive	inactive	inactive	inactive	inactive	inactive	inactive	inactive			inactive	inactive	inactive
Nc1ccc(N)cc1	inactive	inactive	inactive	inactive	inactive	inactive	inactive	inactive	21.1 µM (active)		inactive		inactive	
C=CCOC(Cn1ccnc1)c1ccc(Cl)cc1Cl (stereo unspecified)	inactive	inactive	inactive	inactive	inactive	inactive	inactive	inactive		inactive		inactive	inactive	inactive
